Drawing on PubChem BioAssay (EPA / NIEHS), this text covers outcome and AC50 for 36 compounds.

Each structure is given as a SMILES string. Values joined by “and” are separate entries in the source; they are usually repeats but may differ in a detail not shown here. Equal entries are not always repeated. Inconclusive results are not listed. More than one record can exist for a structure, and the calls need not agree. Active and inactive are the calls of the source. Rule for the calls, unless noted: active = hit-call score of the fitted dose curve at least 0.9, where 1 is the maximum; inactive = score below 0.9.

Test [1] in a line: CCTE_Shafer_MEA_acute_LDH: CCTE's Lactate Dehydrogenase Assay for Cytotoxicity in the Neural Acute Assay, Shafer Lab (AID 2284086; active = hit-call score of the fitted dose curve at least 0.9, where 1 is the maximum;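 note: active means LDH release rises above DMSO vehicle level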). In short, it runs like this: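 Cytotoxicity readout: spectrophotometric LDH activity in supernatant of rat primary cortical neurons, post-plating day 13 or 15, sampled after 40 min compound exposure; signal gain relative to DMSO baseline.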
A short description of test [2]: BSK_BT_PBMCCytotoxicity: PBMC Cytotoxicity Assessment in the BioMAP Diversity Plus: BT Assay (AID 2284225).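 Note: PBMC viability measured by Alamar Blue dye reduction fluorescence.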 The following applies: primary human B cells with PBMC. In short, it runs like this:
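Primary human co-culture of B cells and PBMC, pre-dosed 1 h then activated with SEB and TSST-1. Cytotoxicity is taken from Alamar Blue dye reduction, added for 6 h at the end of a 90 h incubation.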

Read-out in test [3]: Secreted IgG (sIgG), gene 3500
Description: BSK_BT_sIgG: BioMAP Diversity Plus: BT Assay for Secreted IgG (sIgG) Biomarker Activity (AID 2284226). The following applies: primary human B cells with PBMC. Summed up: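 In this multiplexed co-culture system, ELISA quantifies sIgG 24 h post-treatment. Endpoint analysis uses positive fitting direction, DMSO negative control.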

The nature of test [4]: CCTE_Shafer_MEA_dev_mutual_information_norm: CCTE's Neural Network Formation Assay for Mutual Information Normalization, Shafer Lab (AID 2284091).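 For AC50: mutual information between electrodes summarised as area under curve across four recording days; potency is for a decrease in mutual information relative to DMSO.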 In short, it runs like this:
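Neurons from rat cortex were seeded at 1.5 x 10^5 cells/well onto PEI-coated MEAs in a laminin drop, then exposed to compound from day 0 for twelve days. Network recordings on four days gave mutual information, summarised by AUC relative to DMSO.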

Test [5] can be described thus: CCTE_Shafer_MEA_dev_correlation_coefficient_mean: CCTE's Neural Network Formation Assay for Mean Correlation Coefficient, Shafer Lab (AID 2284093).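 For AC50: well mean pairwise spike train correlation integrated as AUC over recording days 5 to 12; potency fitted for loss of correlation relative to DMSO vehicle wells.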 Summed up: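 Read-out: well-mean correlation coefficient of spike trains between electrode pairs, collapsed over four recording days as trapezoidal area-under-the-curve. Developing rat cortical neuron networks grown on MEAs received test chemical continuously from plating.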

Test [6] can be described thus: IUF_NPC1b_proliferation_BrdU_72hr: Leibniz Research Institute for Environmental Medicine (IUF) 72-hour Neural Progenitor Cell Bromodeoxyuridine (BrdU) Proliferation Assay (NPC1b) (AID 2284207). Summed up: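 Luminescent BrdU ELISA measured DNA synthesis during the last 16 h of a 72 h exposure of primary human neural progenitor spheres grown with EGF and FGF. Signal was fitted relative to DMSO controls.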

The nature of test [7]: IUF_NPC1a_proliferation_area_72hr: Leibniz Research Institute for Environmental Medicine (IUF) 72-hour Neural Progenitor Cell Proliferation Area Assay (NPC1a) (AID 2284208). Summed up:
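Spheres of 0.3 mm are plated singly in growth-factor medium and exposed from day 0. After three days at 37C and 5% CO2, sphere area is measured by phase contrast imaging, with activity referenced to DMSO.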

Test [8] in a line: IUF_NPC1_viability_72hr: Viability Assessment at 72 hours in the Leibniz Research Institute for Environmental Medicine (IUF) Neural Progenitor Cell Proliferation Assay (NPC1) (AID 2284209). Summed up:
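Three-day continuous exposure of human neural progenitor spheres under EGF/FGF-driven proliferation; cell viability scored by alamar blue signal versus DMSO.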

Test [9] can be described thus: CCTE_Mundy_HCI_Cortical_Synap_Neur_Matur_NeuriteSpotCountPerNeuriteLength: CCTE's Synaptogenesis and Neurite Maturation Assay in rat cortical cells for Neurite Spot Count per Neurite Length, Mundy Lab (AID 2284210). Summed up: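 Read-out: synaptophysin puncta counted along MAP2-stained neurites, normalised to neurite length, by automated high-content imaging. Rat cortical cells; AraC DIV 5; chemical dosing DIV 7; termination DIV 12. DMSO baseline.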

Test [10] in a line: CCTE_Mundy_HCI_Cortical_Synap_Neur_Matur_BPCount: CCTE's Synaptogenesis and Neurite Maturation Assay in rat cortical cells for Branch Point Count, Mundy Lab (AID 2284211). Summed up: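 In this multiplexed morphology assay, cortical cells from rat receive chemicals at DIV 7 and are fixed at DIV 12, then immunostained and imaged; branch points are counted, with DMSO as baseline.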

A short description of test [11]: CCTE_Mundy_HCI_Cortical_NOG_NeuriteCount: CCTE's Neurite Outgrowth Assay in rat cortical cells for Neurite Count, Mundy Lab (AID 2284212).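 Note: cells fixed about two days after chemical exposure began.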 Summed up:
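Rat cortical primary cells; compound added 2 h post-plating, 1/10 dilution of working solution. Anti-betaIII-tubulin/AF488 ICC; ArrayScan neurite count vs DMSO.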

Test [12] in a line: CCTE_Mundy_HCI_Cortical_NOG_NeuriteLength: CCTE's Neurite Outgrowth Assay in rat cortical cells for Neurite Length, Mundy Lab (AID 2284213). Summed up:
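First, rat primary cortical cells were plated and, 2 h later, given test chemical as a 1/10 dilution. Finally, βIII-tubulin immunostaining enabled automated imaging of neurite length.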

The nature of test [13]: CCTE_Mundy_HCI_Cortical_Synap_Neur_Matur_NeuriteLength: CCTE's Synaptogenesis and Neurite Maturation Assay in rat cortical cells for Neurite Length, Mundy Lab (AID 2284214). Summed up:
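DMSO-normalised neurite length, from high-content imaging of anti-MAP2-stained rat cortical cells fixed at DIV 12. Glia were suppressed with AraC (DIV 5) before chemical exposure from DIV 7.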

The nature of test [14]: CCTE_Mundy_HCI_Cortical_Synap_Neur_Matur_NeuriteSpotCountPerNeuron: CCTE's Synaptogenesis and Neurite Maturation Assay in rat cortical cells for Neurite Spot Count per Neuron Count, Mundy Lab (AID 2284215). In short, it runs like this: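 Rat cortical primary cultures; AraC DIV 5 to arrest glia; dosing + media change DIV 7; fixed DIV 12. Anti-MAP2/anti-synaptophysin, Hoechst nuclei; HCI puncta count per neuron, positive fitting direction vs DMSO.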

Test [15] is described as follows: CCTE_Mundy_HCI_Cortical_Synap_Neur_Matur_SynapseCount: CCTE's Synaptogenesis and Neurite Maturation Assay in rat cortical cells for Synapse Count, Mundy Lab (AID 2284218). Summed up: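 Endpoint: synapses/neuron by HCI (synaptophysin puncta on MAP2-labelled neurites, Hoechst nuclei). Rat primary cortical cells, AraC DIV 5, dosed DIV 7, fixed DIV 12; DMSO negative control.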

A short description of test [16]: CCTE_Mundy_HCI_Cortical_Synap_Neur_Matur_NeuriteCount: CCTE's Synaptogenesis and Neurite Maturation Assay in rat cortical cells for Neurite Count, Mundy Lab (AID 2284222).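 Note: exposure from day 7 to day 12 in vitro with readout at day 12.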 Summed up: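 Chemical exposure runs DIV 7–12 in rat cortical cultures, glia suppressed by AraC at DIV 5; measurement is at DIV 12. Imaging-derived neurite counts are fitted against DMSO baseline.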

Test [17] is described as follows: CCTE_Mundy_HCI_Cortical_Synap_Neur_Matur_CellBodySpotCount: CCTE's Synaptogenesis and Neurite Maturation Assay in rat cortical cells for Cell Body Spot Count, Mundy Lab (AID 2284223). In short, it runs like this:
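Rat cortical neurons; AraC @ DIV 5; dose + media change DIV 7; fix DIV 12; anti-MAP2/anti-synaptophysin IF, Hoechst; HCI count of soma synaptophysin puncta/neuron; DMSO = negative control.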

The nature of test [18]: CCTE_Mundy_HCI_hNP1_Pro_ResponderAvgInten: CCTE's Proliferation Assay in human neuroprogenitor cells, Mundy Lab (AID 2284224; active = hit-call score of the fitted dose curve at least 0.9, where 1 is the maximum;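 note: human neural progenitor cells hNP1 derived from WA09 embryonic stem cells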). Summed up:
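Proliferation read as average intensity of BrdU-positive cells, imaged at 26.25 h post-dosing: chemical exposure started after 40–44 h culture, BrdU during final 4 h, paraformaldehyde fixation. Positive-direction fit relative to DMSO.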

As to `Oc1ccccc1Cc1ccccc1O`, in [1], the outcome was inactive.
As to `CCN1CN(CC)CN(CC)C1`, the outcome in [2] and in test [3] was inactive.
On to `Cc1c(C(=O)c2c[nH]n(C)c2=O)ccc(S(C)(=O)=O)c1C1=NOCC1`, for which the outcome in [1], in test [4], in test [5], in test [6], in test [7] and in test [8] was inactive. The compound was classed as inactive in [9], in [10], in [11], in [12], in [13] and in test [14]. The call in [15], in test [16] and in [17] was inactive.
Turning to `Fc1ccc(Br)cc1`, the result in test [2] and in [3] was inactive.
For the compound `CC(C)C(=O)OCCc1ccccc1`, the call in test [1] was inactive.
Same read-out and setting: then `CCCC(C)C(=O)OCC` (centres undefined), with “inactive”.
As to `O=C(O)C(F)(F)C(F)(F)C(F)(F)C(F)(F)C(=O)O`, the compound was called inactive in [18], in test [2] and in test [3].
Take `c1ccc(Nc2cccc3ccccc23)cc1`: the outcome in test [1] was inactive.
A word on the AC50: it is the concentration at which the activity in the assay is half-maximal. Turning to `CCNc1nc(NC(C)(C)C)nc(OC)n1`, the AC50 in test [3] was 13.9 µM (active).
For the compound `C[N+](C)(C)CCCNS(=O)(=O)C(F)(F)C(F)(F)C(F)(F)C(F)(F)C(F)(F)C(F)(F)C(F)(F)C(F)(F)F`, the AC50 in test [4] was 906 nM (active) and 914 nM (active); in [5], 4.2 µM (active); in [3], 52.4 µM (active) and 52.6 µM (active). For the same compound, the outcome in [5] was inactive.
Turning to `O=C(Cl)c1c(Cl)c(Cl)c(C(=O)Cl)c(Cl)c1Cl`, the outcome in [2] and in test [3] was inactive.
With `C=CC(=O)NC(C)(C)C`, the outcome in test [3] was inactive.
Turning to `CC(C)[N+](C)(CCOC(=O)C1c2ccccc2Oc2ccccc21)C(C)C`, the result in [3] was inactive.
On to `CC(c1cc(C(C)(C)C)cc(C(C)(C)C)c1O)c1cc(C(C)(C)C)cc(C(C)(C)C)c1O`, for which the AC50 in test [2] was 30.2 µM (active); in test [3], 5.95 µM (active).
In the case of `CCCCC1C(=O)N(c2ccccc2)N(c2ccccc2)C1=O`, the outcome in test [3] was inactive.
With `C=C(C)C(=O)OCCCCCCCCCCCC`, the outcome in test [3] was inactive.
Take `CC(C)CCCCCOC(=O)CS`: in test [3], the result was inactive.
`CC=C(C)C(C)=O`: the result in test [3] was inactive.
On to `CCCCCCC=O`, for which the result in test [3] was inactive.
In the case of `CCc1cccc(C)c1N(C(=O)CS(=O)(=O)O)C(C)COC` (centres undefined), the result in test [3] was inactive.
In the case of `CC/C=C\C/C=C\C/C=C\CCCCCCCC(=O)OC`, the AC50 in [3] is 5.15 µM (active).
Take `c1ccc2c(c1)[nH]c1ccccc12`: the result in [3] was inactive.
In the case of `CCCCCCOC(=O)CCCCC(=O)OCCCCCC`, in test [3], the outcome was inactive.
As for `COc1ccc(C(=O)/C(Br)=C\C(=O)O)cc1`, the AC50 in test [3] was 6.83 µM (active) and 8.75 µM (active).
Consider `C=CC(=O)NCOCCCC`, for which, in test [3], the outcome was inactive.
As to `CC=C(C)C=CC=C(C)C`, the AC50 in [3] is 12.3 µM (active).
Turning to `O=C1CCCCCCCCCCC1`, in [3], the result was inactive.
Still for that read-out and setting: then `COc1ccc(C(=O)c2ccccc2)c(O)c1`, with “inactive”; and `C=CCCCCCCCCC=O`, with “inactive”.
Turning to `C=CC(=O)OCCCCCCCC(C)C`, in test [3], the AC50 was 20 µM (active).
As for `CCOC(=O)C1=NOC(c2ccccc2)(c2ccccc2)C1`, in test [3], the AC50 is 20 µM (active).
Regarding `CCOC(=O)/C=C\C(=O)OCC`, the result in [3] was inactive.
For the compound `Oc1ccc(/C=C/c2cc(O)cc(O)c2)cc1`, in test [3], the AC50 was 6.86 µM (active).
For `O=C(Oc1ccccc1)c1ccccc1C(=O)Oc1ccccc1`, the result in [3] was inactive.
Same read-out and setting: then `CC(C)c1cccc(C(C)C)c1N`, with “inactive”; and `CC(Cl)COP(=O)(OCC(C)Cl)OCC(C)Cl` (centres undefined), with “inactive”.
